Experimental findings from PubChem BioAssay AID1209 (Sanford-Burnham Center for Chemical Genomics, 2008) are described below.

Usually inhibition stands for the relative decrease from the control value, in per cent.

Values joined by “and” are separate entries in the source; they are usually repeats but may differ in a detail not shown here. Equal values may be shown once. The campaign covered roughly 190,000 compounds. About 810 (0.43%) were called active. For the sample, actives were picked, then their nearest neighbours and some compounds at random. Unmarked numbers belong to inactive results. Rule as the data show it: active = inhibition above about 50%; inactive = the rest.

For the test, the target named is Mannose-6-phosphate isomerase (Homo sapiens) (UniProt P34949). Put plainly: MPI enzyme activity inhibition – biochemical, fluorescence intensity, coupled assay, primary screen (AID 1209).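 Also: plate controls were DMSO vehicle for no effect and wells lacking substrate for full effect.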 Conditions: purified PMI enzyme, at 20 µM, active compounds read high.
Chain of Mannose-6-phosphate isomerase (Homo sapiens) (P34949 whole entry, looked up): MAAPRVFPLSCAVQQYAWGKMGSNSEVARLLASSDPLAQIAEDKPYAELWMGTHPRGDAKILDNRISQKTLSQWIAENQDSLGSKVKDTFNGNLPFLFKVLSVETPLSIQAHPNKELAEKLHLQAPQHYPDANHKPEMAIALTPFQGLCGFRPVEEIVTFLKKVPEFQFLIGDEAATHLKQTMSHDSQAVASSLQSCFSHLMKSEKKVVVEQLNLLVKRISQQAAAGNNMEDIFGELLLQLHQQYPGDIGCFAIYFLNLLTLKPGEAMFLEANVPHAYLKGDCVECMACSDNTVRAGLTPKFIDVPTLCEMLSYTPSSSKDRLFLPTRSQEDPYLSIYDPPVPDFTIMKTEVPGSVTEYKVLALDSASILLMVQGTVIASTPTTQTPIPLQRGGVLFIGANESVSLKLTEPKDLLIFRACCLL
As to `O=S(=O)(O/N=C1\CCCc2ccccc21)c1ccccc1`, the inhibition is -1.2%.
In the case of `Cc1c(Br)c(C(=O)NCc2cc3cc(Cl)ccc3[nH]2)nn1C`, the inhibition was 5.7%.
With `Cc1cc(C)c2sc(N(CCCN(C)C)C(=O)COc3ccc(Cl)cc3)nc2c1` the figure was 50.2% (active); with `CCN(CC)CCNC(=O)Cn1c(C)cc2ccccc2c1=O`, -2.3%.
For `Cc1ccc(C(=O)c2c[nH]cc2-c2ccccc2)cc1`, the inhibition is -1%.
Regarding `O=[N+]([O-])C1=CC=C2C(=NC3(CCCCC3)N2O)C1=NC1CCCCC1`, the inhibition was 87.5% (active).
With `Cc1ccc(NC(=O)NC2C(NC(=O)Nc3ccc(C)cc3)N(C)C(=O)N2C)cc1` (stereo not given) the figure was 9.5%.
As for `CC1=Nn2c(nnc2-c2n[nH]c3c2CCC3)SC1`, the inhibition was 3.5%.
Take `Cc1ccccc1C(=O)NCCc1nnc(SCC(=O)Nc2nc(-c3ccccc3)cs2)n1C`: the inhibition was -0.8%.
With `CC[C@H](C)[C@@H](NC(=O)O[C@@H]1C(=O)c2cc(OC)ccc2O[C@H]1c1ccc(OC)c(Br)c1)C(=O)OC`, the inhibition is 11%.
Consider `COc1ccc(C(=O)CCC(C)(C)[N+](=O)[O-])cc1`, for which the inhibition was -6.3%.
Consider `CCn1nnnc1SCC(=O)Nc1cc(OC)cc(OC)c1`, for which the inhibition was 2.1%.
Turning to `CC(=O)c1c(C)[nH]c(C(=O)O)c1C`, the inhibition is 13.6%.
Consider `C=CCn1c(Cc2cccs2)nnc1SCC(=O)Nc1ccc(OC)c(OC)c1`, for which the inhibition is 5.9%.
Consider `CCOC(=O)c1sc(NC(=O)c2ccc(Br)o2)cc1C`, for which the inhibition was 11.7%.
Regarding `O=c1[nH]nc(CNc2ccc(Cl)cc2Cl)c2ccccc12`, the inhibition is -11.9%.
For the molecule `COc1ccc(C2(c3ccc(OC(C)=O)cc3OC(C)=O)CC(c3ccccc3)NC(=S)N2)cc1` (stereo not given), the inhibition is 63.8% (active).
Take `Cc1cccc(NC(=O)c2ccccc2OCC(=O)N2CCOCC2)c1C`: the inhibition was 11.4%.
With `COc1cccc(CNc2ccc(N3CCC(C)CC3)cc2)c1OC` the figure was 67.3% (active).
In the case of `c1cnc2c(c1)ccc1cccnc12`, the inhibition is 5.7% and 24.3%.
Take `Cn1c(N)c(C(=O)Nc2ccc3ccccc3c2)sc1=S`: the inhibition is 64.8% (active).
Regarding `O=S(=O)(Nc1ccc(Cl)cc1)c1ccc(N2CCOCC2)c(NC(=S)NCCN2CCOCC2)c1`, the inhibition is 12.4%.
As for `CCn1c(COc2ccccc2OC)nnc1SCC#N`, the inhibition was 5.9%.
For the molecule `Cc1ccc(-c2nnn(CC(=O)N(CC(=O)NC3CCCC3)c3ccc(F)c(Cl)c3)n2)o1`, the inhibition was -4.8%.
Turning to `CCOC(=O)Nc1ccc(OCc2nnc3c4ccccc4c(C)nn23)cc1`, the inhibition was 3.7%.
With `CCOC(=O)N/C(N)=N/c1nc2ccccc2s1` the figure was 3.7%.
With `CCN1/C(=C/c2cc[n+](C)cc2)C=Cc2cc(C)ccc21` the figure was 46.3%.
Turning to `NC(=S)Nc1cccc2cc3ccccc3cc12`, the inhibition was -8.8%.
Then `Cc1nn(-c2nc3ccccc3n2Cc2ccccc2)c2c1C(=O)CC(C)(C)C2`, with 24.7%; and `CC(=O)Nc1ccc(/C(C)=N/NC(=O)c2ccccc2Cl)cc1`, with 5.1%; and `Clc1ccc(CN2CCN(/N=C/c3cccnc3)CC2)cc1`, with 85.6% (active).
With `CCn1c(N)c(C(N)=O)sc1=S` the figure was 18.4%; with `Cc1ccc(-c2nc(N)sc2C)cc1`, -11%; with `CCOC(=O)c1sc(NC(=O)CSc2nnc(Cc3ccccc3)o2)c(C#N)c1C`, 72.4% (active).
Then `c1cc2c3c(cccc3c1)C(N1CCCCC1)=N2`, with 33.9%; and `COCCNC(=S)NCCc1ccc(Cl)cc1Cl`, with -1.5%.
`CCOC(=O)c1ccc(NC(=O)CCC2COc3ccccc3O2)cc1` (stereo not given): the inhibition is 14.5%.
With `Cc1cc(C)cc(Nc2cc(=O)n(C3CCCCC3)c(=O)[nH]2)c1`, the inhibition was 12.2%.
Take `O=S(=O)(NC1=NCCC1)c1cccc(NC(=S)NCCc2ccccc2)c1`: the inhibition was 2.3%.
With `COCC(=O)N(C)c1nnc(-c2ccccn2)s1`, the inhibition was 102% (active).
Turning to `COc1cc(/C=C2\SC(c3ccc(C)cc3)=NC2=O)ccc1O`, the inhibition is 14.1%.
Turning to `Cc1cc(C)n(-c2ccc(C(=O)Nc3cccc(S(=O)(=O)N(C)C)c3)cc2)n1`, the inhibition is 5.5%.
On to `CCOC(=O)c1sc(N)c(C(=O)OC)c1C`, for which the inhibition was 7%.
With `O=C(Nc1ccnc(-c2cccnc2)n1)c1ccc(F)cc1` the figure was 5%; with `CN=C1C([N+](=O)[O-])=CC=C2C1=NC1(CCCCC1)N2O`, 70.6% (active); with `O=[N+]([O-])C1=CC=C2C(=NC3(CCCCC3)N2O)C1=NCCO`, 81.4% (active).
Consider `Cc1ccc(-n2c(SCC(=O)N(C)C3CCS(=O)(=O)C3)nc3ccccc3c2=O)cc1` (stereo not given), for which the inhibition is -4.5%.
With `NNC(=O)c1sc2cc(C(F)(F)F)cnc2c1-c1cccnc1`, the inhibition is 3.5%.
On to `O=c1[nH]c2ccccc2c(O)c1O`, for which the inhibition is 71.8% (active).
Take `Cc1cccc(NCCC(=O)c2ccc([N+](=O)[O-])cc2)c1C`: the inhibition was 76.2% (active).
Turning to `CCOC(=O)c1nn(-c2ccc(C)cc2)c(=O)c2c(N)scc12`, the inhibition was 39.4%.
As for `Cc1cc2c(C)cc(=O)oc2c2c1NCCC2`, the inhibition was 25.3%.
As for `CC(C)C(NC(=O)c1ccco1)C(=O)NCC(c1ccco1)N(C)C` (stereo not given), the inhibition was -3.6%.
With `O=C(CCCc1c[nH]c2ccccc12)NCC1COc2ccccc2O1` (stereo not given) the figure was -0.7%; with `CCSc1nnc(NC(=O)c2ccc(S(=O)(=O)N(C)C)cc2)s1`, -9.1%; with `COC(=O)c1sc2nc3c(cc2c1N)CCCC3`, 14.2%.
With `CCOC(=O)N1CCN(S(=O)(=O)c2cccc3cccnc23)CC1` the figure was -9.6%; with `Oc1ccc(CNc2ccccc2F)c2cccnc12`, 45.3%.
Take `COC(=O)c1c(-c2cccc(OC)c2)csc1N`: the inhibition is 30%.
Regarding `Oc1c(Br)cc(Br)cc1C=NCc1ccc(F)cc1`, the inhibition is -4.2%.
